# Measured values from PMC7862700, “An all-to-all approach to the identification of sequence-specific readers for epigenetic DNA modifications on cytosine”.
# What was measured:
# Assay in all cases: DAPPL (digital affinity profiling via proximity ligation, sequencing); 10 mM Tris-HCl pH 7.5, 50 mM NaCl, 1 mM DTT, 4% glycerol, room temperature, 30 min; GST-TFs on glutathione beads, 16-mer random dsDNA library, 0.1% formaldehyde crosslink after washing; high values mean tight binding
# FEV = molecular target: T1, FEV (Homo sapiens, UniProt Q99581 1-238); conditions: protein: recombinant; tags: N-terminal GST; dsDNA, one strand shown
# T1 sequence: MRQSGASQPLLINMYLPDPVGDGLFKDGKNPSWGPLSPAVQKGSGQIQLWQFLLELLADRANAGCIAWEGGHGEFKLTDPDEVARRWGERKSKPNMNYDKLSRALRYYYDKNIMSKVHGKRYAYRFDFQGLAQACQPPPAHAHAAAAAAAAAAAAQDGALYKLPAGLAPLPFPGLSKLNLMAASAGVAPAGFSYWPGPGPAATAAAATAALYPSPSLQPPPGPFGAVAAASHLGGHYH
# Method in brief: (§1)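 Pools were built from human transcription factors expressed in yeast as GST fusions, captured on glutathione beads and DNA-barcoded, along with a tag-only sample. Incubation with 200 nmole of a 16-mer random double-stranded DNA library lasted 30 min at room temperature in Tris/NaCl/DTT/glycerol buffer, and was followed by washing, 0.1% formaldehyde crosslinking, proximity ligation, PCR amplification and Illumina NextSeq500 sequencing. Binding signal is the quotient of each hexamer's read frequency for a factor and its frequency for the tag-only sample.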
# ETV5 = ETV5 (Homo sapiens, UniProt P41161 1-510); conditions: protein: recombinant; tags: N-terminal GST; dsDNA, one strand shown
# ETV5, sequence (P41161 whole entry): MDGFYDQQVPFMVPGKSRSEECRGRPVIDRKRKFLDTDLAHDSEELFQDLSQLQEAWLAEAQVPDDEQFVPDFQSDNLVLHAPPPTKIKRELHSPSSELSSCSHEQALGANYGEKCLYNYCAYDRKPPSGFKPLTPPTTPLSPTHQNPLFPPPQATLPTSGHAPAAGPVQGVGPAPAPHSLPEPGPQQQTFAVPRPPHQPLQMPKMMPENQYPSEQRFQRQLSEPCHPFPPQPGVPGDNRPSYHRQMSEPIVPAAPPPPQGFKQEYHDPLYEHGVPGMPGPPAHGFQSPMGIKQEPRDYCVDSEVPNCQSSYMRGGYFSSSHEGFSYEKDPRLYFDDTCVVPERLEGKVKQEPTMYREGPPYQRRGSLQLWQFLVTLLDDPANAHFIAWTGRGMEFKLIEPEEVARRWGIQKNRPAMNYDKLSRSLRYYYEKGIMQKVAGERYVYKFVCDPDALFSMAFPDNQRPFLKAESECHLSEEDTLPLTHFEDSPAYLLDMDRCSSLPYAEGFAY
# Method in brief: as §1
# HSF1 = HSF1 (Homo sapiens, UniProt Q00613 1-529); conditions: protein: recombinant; tags: N-terminal GST; chain copies: 3; dsDNA, one strand shown
# HSF1, sequence (Q00613 whole entry): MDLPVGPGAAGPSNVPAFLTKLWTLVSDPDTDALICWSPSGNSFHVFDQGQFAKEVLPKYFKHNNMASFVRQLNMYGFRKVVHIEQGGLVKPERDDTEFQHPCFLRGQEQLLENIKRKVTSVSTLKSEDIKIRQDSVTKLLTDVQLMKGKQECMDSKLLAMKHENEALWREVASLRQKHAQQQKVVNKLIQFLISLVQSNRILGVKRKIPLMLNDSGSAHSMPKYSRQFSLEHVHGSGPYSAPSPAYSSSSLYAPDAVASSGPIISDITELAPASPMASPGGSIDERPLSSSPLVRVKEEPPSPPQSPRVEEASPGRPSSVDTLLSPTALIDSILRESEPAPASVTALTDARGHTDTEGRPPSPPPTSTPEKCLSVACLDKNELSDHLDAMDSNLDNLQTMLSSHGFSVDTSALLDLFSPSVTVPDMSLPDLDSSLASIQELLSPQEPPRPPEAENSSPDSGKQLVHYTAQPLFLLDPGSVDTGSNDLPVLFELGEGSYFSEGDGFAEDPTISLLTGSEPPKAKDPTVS
# Method in brief: as §1
# SPIC = molecular target: T2, SPIC (Homo sapiens, UniProt Q8N5J4 1-248); conditions: protein: recombinant; tags: N-terminal GST; dsDNA, one strand shown
# T2 sequence: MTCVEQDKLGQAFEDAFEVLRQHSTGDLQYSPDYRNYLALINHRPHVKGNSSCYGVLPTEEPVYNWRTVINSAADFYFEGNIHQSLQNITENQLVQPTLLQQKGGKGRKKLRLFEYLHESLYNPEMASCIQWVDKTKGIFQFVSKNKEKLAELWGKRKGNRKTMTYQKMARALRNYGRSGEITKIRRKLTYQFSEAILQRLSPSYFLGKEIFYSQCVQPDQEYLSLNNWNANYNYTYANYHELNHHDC
# Method in brief: as §1
# ELF4 = ELF4 (Homo sapiens, UniProt Q99607 1-663); conditions: protein: recombinant; tags: N-terminal GST; dsDNA, one strand shown
# ELF4, sequence (Q99607 whole entry): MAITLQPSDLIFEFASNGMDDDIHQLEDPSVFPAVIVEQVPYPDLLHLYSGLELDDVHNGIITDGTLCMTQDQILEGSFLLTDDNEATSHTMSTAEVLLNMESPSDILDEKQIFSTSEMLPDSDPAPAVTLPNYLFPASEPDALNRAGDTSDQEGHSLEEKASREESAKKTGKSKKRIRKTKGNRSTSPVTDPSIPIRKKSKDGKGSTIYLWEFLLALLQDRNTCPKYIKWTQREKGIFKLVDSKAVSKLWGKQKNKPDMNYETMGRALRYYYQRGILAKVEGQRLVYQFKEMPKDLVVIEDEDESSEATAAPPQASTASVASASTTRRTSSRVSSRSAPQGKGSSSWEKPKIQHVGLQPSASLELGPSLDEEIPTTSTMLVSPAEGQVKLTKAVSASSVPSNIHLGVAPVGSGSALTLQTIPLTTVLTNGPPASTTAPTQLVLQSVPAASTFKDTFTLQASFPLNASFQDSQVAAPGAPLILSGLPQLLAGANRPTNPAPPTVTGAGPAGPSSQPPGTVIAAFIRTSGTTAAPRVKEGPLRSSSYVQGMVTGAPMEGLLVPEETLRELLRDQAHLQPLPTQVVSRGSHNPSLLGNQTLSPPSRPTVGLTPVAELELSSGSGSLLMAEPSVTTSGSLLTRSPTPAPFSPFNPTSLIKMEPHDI
# Method in brief: as §1
# ELK4 = molecular target: T3, ELK4 (Homo sapiens, UniProt P28324-2 1-405); conditions: protein: recombinant; tags: N-terminal GST; dsDNA, one strand shown
# T3 sequence: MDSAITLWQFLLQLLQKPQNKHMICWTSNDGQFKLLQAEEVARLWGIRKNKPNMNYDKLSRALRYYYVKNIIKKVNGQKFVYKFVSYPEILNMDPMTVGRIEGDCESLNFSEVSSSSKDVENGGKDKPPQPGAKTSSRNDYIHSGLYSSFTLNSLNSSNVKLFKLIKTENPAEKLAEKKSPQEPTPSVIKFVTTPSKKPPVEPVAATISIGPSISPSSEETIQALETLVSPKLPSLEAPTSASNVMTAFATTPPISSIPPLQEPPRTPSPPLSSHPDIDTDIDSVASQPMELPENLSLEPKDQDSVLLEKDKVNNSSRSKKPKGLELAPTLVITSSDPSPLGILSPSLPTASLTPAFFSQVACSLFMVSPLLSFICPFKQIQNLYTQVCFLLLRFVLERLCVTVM
# Method in brief: as §1
# ETV2 = molecular target: T4, ETV2 (Homo sapiens, UniProt O00321 1-342); conditions: protein: recombinant; tags: N-terminal GST; dsDNA, one strand shown
# T4 sequence: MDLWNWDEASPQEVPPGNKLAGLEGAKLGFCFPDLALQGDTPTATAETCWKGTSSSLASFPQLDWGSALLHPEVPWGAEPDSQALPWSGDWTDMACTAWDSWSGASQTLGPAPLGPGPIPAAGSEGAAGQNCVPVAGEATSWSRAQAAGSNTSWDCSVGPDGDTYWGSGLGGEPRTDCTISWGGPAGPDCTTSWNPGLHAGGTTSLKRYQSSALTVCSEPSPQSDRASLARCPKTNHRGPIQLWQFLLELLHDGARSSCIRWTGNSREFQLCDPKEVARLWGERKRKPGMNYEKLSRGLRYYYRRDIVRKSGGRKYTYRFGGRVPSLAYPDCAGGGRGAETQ
# Method in brief: as §1
# ELF3 = molecular target: T5, ELF3 (Homo sapiens, UniProt P78545 1-371); conditions: protein: recombinant; tags: N-terminal GST; dsDNA, one strand shown
# T5 sequence: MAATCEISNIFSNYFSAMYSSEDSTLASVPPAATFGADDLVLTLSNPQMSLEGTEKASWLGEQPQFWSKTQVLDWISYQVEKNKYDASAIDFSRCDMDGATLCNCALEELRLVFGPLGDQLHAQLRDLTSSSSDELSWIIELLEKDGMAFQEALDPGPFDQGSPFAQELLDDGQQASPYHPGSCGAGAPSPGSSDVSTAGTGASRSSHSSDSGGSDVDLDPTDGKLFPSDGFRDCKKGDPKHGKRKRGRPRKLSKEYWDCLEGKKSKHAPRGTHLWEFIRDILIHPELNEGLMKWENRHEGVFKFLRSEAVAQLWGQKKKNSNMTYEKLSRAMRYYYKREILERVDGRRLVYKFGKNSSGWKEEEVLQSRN
# Method in brief: as §1
# CRX = CRX (Homo sapiens, UniProt O43186 1-299); conditions: protein: recombinant; tags: N-terminal GST; dsDNA, one strand shown
# CRX, sequence (O43186 whole entry): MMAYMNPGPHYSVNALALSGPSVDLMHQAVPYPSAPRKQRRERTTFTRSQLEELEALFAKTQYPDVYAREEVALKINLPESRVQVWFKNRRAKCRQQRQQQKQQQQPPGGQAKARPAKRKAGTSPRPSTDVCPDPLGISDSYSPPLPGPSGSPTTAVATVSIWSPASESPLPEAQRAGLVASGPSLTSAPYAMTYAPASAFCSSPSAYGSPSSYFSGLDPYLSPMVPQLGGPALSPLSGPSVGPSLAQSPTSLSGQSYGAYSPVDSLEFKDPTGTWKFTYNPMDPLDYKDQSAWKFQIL
# Method in brief: as §1
# ETV1 = ETV1 (Homo sapiens, UniProt P50549 1-477); conditions: protein: recombinant; tags: N-terminal GST; dsDNA, one strand shown
# ETV1, sequence (P50549 whole entry): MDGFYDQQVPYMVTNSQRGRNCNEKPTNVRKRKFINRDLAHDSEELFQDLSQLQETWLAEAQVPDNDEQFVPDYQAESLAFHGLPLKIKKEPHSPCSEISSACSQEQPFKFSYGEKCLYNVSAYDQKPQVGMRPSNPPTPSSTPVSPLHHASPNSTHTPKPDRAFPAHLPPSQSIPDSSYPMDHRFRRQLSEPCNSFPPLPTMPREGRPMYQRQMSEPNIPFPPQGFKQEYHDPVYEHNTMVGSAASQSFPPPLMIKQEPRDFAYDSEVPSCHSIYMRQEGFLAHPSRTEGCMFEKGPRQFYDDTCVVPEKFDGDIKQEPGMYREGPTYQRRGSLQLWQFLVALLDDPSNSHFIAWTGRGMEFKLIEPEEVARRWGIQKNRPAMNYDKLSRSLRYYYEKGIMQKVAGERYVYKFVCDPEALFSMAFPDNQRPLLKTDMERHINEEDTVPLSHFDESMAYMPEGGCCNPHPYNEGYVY
# Method in brief: as §1
# ERF = molecular target: T6, ERF (Homo sapiens, UniProt P50548 1-548); conditions: protein: recombinant; tags: N-terminal GST; dsDNA, one strand shown
# T6 sequence: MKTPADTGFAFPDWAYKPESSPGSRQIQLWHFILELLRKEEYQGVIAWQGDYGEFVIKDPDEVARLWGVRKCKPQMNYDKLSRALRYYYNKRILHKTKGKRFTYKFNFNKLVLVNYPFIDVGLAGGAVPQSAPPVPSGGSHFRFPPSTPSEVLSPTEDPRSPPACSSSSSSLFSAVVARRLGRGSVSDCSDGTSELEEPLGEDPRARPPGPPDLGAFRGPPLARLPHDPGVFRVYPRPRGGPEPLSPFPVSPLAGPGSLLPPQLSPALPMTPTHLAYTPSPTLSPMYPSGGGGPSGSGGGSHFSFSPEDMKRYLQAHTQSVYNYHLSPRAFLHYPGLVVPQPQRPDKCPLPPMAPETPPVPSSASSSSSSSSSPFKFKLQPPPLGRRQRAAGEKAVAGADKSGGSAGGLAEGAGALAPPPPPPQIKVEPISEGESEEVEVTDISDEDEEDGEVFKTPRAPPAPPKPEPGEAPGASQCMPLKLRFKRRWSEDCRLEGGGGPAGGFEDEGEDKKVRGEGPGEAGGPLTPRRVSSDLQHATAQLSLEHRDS
# Method in brief: as §1
# ETV3L = molecular target: T7, ETV3L (Homo sapiens, UniProt Q6ZN32 1-361); conditions: protein: recombinant; tags: N-terminal GST; dsDNA, one strand shown
# T7 sequence: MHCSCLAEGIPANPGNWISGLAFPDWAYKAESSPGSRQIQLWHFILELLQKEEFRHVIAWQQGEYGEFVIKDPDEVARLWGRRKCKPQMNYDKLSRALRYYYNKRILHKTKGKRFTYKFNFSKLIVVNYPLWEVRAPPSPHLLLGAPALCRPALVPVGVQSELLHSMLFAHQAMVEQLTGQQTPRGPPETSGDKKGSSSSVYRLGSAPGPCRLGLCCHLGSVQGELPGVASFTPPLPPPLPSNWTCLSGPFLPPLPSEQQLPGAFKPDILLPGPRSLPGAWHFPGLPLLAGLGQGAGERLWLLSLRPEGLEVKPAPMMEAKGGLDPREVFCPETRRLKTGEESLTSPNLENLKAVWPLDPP
# Method in brief: as §1
# ETS2 = molecular target: T8, ETS2 (Homo sapiens, UniProt P15036 1-469); conditions: protein: recombinant; tags: N-terminal GST; dsDNA, one strand shown
# T8 sequence: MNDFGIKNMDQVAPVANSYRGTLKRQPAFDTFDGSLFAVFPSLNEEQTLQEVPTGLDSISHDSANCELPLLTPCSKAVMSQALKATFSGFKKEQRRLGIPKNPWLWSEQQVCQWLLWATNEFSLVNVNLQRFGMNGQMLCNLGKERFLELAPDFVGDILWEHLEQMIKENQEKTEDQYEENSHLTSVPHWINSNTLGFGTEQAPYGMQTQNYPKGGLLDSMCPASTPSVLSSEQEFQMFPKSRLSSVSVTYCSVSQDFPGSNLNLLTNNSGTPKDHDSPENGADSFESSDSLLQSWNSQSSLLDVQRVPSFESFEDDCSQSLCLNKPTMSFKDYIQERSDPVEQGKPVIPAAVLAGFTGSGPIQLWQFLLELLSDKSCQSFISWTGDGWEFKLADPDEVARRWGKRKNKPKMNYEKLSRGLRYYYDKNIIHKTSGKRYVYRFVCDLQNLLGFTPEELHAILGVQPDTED
# Method in brief: as §1
# SPDEF = molecular target: T9, SPDEF (Homo sapiens, UniProt O95238 1-335); conditions: protein: recombinant; tags: N-terminal GST; dsDNA, one strand shown
# T9 sequence: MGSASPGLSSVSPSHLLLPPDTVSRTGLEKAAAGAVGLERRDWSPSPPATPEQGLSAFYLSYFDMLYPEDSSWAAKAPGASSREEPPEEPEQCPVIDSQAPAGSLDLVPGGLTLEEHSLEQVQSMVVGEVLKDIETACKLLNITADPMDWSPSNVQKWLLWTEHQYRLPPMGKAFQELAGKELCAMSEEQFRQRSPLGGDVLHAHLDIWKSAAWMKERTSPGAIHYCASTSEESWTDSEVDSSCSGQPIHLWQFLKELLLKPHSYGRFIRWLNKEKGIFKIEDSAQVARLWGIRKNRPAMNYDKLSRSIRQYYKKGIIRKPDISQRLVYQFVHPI
# Method in brief: as §1
# ETV7 = molecular target: T10, ETV7 (Homo sapiens, UniProt Q9Y603 1-341); conditions: protein: recombinant; tags: N-terminal GST; dsDNA, one strand shown
# T10 sequence: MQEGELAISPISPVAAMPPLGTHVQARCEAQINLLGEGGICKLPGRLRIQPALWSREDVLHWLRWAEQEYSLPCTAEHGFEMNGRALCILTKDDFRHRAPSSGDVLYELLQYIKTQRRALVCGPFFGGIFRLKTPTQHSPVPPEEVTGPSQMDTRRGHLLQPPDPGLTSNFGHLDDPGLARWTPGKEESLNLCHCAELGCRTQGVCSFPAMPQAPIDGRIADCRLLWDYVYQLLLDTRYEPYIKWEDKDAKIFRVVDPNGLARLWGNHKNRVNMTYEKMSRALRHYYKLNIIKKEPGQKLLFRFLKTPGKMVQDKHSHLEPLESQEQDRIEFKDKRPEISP
# Method in brief: as §1
# ELF5 = molecular target: T11, ELF5 (Homo sapiens, UniProt Q9UKW6-2 1-255); conditions: protein: recombinant; tags: N-terminal GST; dsDNA, one strand shown
# T11 sequence: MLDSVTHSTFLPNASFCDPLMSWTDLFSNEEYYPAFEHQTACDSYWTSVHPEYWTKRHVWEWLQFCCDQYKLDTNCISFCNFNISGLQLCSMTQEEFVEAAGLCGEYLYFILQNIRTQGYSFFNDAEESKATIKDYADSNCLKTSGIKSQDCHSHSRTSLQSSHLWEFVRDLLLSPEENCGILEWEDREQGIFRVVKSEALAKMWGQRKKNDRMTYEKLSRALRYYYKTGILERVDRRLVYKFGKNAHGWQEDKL
# Method in brief: as §1
# ETV3 = molecular target: T12, ETV3 (Homo sapiens, UniProt P41162-2 1-143); conditions: protein: recombinant; tags: N-terminal GST; dsDNA, one strand shown
# T12 sequence: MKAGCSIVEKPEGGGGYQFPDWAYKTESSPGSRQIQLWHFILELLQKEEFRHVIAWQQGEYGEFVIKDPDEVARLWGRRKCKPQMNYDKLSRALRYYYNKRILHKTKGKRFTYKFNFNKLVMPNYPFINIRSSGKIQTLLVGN
# Method in brief: as §1
# ETV6 = ETV6 (Homo sapiens, UniProt P41212 1-452); conditions: protein: recombinant; tags: N-terminal GST; dsDNA, one strand shown
# ETV6, sequence (P41212 whole entry): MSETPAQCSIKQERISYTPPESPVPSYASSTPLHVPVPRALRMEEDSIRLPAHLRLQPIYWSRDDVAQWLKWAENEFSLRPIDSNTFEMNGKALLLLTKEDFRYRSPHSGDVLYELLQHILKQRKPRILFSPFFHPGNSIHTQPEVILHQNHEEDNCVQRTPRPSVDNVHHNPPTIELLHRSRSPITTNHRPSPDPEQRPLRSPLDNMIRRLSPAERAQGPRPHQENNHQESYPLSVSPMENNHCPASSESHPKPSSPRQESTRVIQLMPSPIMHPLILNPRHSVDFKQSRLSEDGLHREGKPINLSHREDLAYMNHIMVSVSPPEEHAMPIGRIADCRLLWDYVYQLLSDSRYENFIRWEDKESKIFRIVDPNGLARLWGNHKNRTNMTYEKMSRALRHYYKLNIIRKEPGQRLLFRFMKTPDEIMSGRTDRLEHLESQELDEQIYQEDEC
# Method in brief: as §1
sequence,measurement,setting,value
AACATC,binding signal,FEV,"1.63 fold enrichment (6-mer frequency, TF over GST control)"
same,binding signal,ETV5,"1.51 fold enrichment (6-mer frequency, TF over GST control)"
same,binding signal,HSF1,"1.3 fold enrichment (6-mer frequency, TF over GST control)"
same,binding signal,SPIC,"1.44 fold enrichment (6-mer frequency, TF over GST control)"
same,binding signal,ELF4,"1.41 fold enrichment (6-mer frequency, TF over GST control)"
same,binding signal,ELK4,"1.41 fold enrichment (6-mer frequency, TF over GST control)"
same,binding signal,ETV2,"1.45 fold enrichment (6-mer frequency, TF over GST control)"
same,binding signal,ELF3,"1.5 fold enrichment (6-mer frequency, TF over GST control)"
same,binding signal,CRX,"1.12 fold enrichment (6-mer frequency, TF over GST control)"
same,binding signal,ETV1,"1.43 fold enrichment (6-mer frequency, TF over GST control)"
same,binding signal,ERF,"1.43 fold enrichment (6-mer frequency, TF over GST control)"
same,binding signal,ETV3L,"1.41 fold enrichment (6-mer frequency, TF over GST control)"
same,binding signal,ETS2,"1.45 fold enrichment (6-mer frequency, TF over GST control)"
same,binding signal,SPDEF,"1.68 fold enrichment (6-mer frequency, TF over GST control)"
same,binding signal,ETV7,"1.35 fold enrichment (6-mer frequency, TF over GST control)"
same,binding signal,ELF5,"1.64 fold enrichment (6-mer frequency, TF over GST control)"
same,binding signal,ETV3,"1.5 fold enrichment (6-mer frequency, TF over GST control)"
same,binding signal,ETV6,"1.4 fold enrichment (6-mer frequency, TF over GST control)"
